# Source: the supplement of paper PMC5641865, “A screen for kinase inhibitors identifies antimicrobial imidazopyridine aminofurazans as specific inhibitors of the Listeria monocytogenes PASTA kinase PrkA” (The Journal of Biological Chemistry, 2017)
# Counter-ions that a name gives are not always drawn. ± gives the standard deviation of the averaged measurements.
# System: Listeria monocytogenes 10403S
# Assay: growth inhibition relative to ceftriaxone-alone control; higher = stronger potentiation of ceftriaxone growth inhibition
# Conditions: 10 µM; ceftriaxone 1 ug/ml; 12 h
# 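Also: End-point A600 read in BHI broth at 37 °C with 2% DMSO, inhibition computed as (1 − OD with compound plus ceftriaxone ÷ OD with ceftriaxone only) × 100.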
row,SMILES,growth inhibition [%]
1,Cc1nc(N)sc1-c1ccnc(Nc2ccc(N3CCOCC3)cc2)n1,-5.25 ± 7.3
2,COc1cc(C=NNc2ncnc3c2cnn3Cc2ccccc2)ccc1O,-10.8 ± 3.7
3,CCS(=O)(=O)c1ccc(OC)c(Nc2ncc(-c3cccc(OC)c3)o2)c1,-9.19 ± 17
4,COc1cc(Nc2c(C#N)cnc3cc(OCCCN4CCN(C)CC4)c(OC)cc23)c(Cl)cc1Cl [Bosutinib (SKI-606)],72.2 ± 1.1
5,COc1cc(N2CCN(C(C)C)CC2)ccc1Nc1nc(Nc2cccc3ncccc23)c2cc[nH]c2n1,-2.19 ± 2.3
6,Cc1ccc(NC(=O)c2ccoc2)cc1-c1ccc(C(=O)NCC2CC2)cc1,16.8 ± 3.1
7,NS(=O)(=O)c1cccc(-c2ccc3c(NC(=O)C4CC4)n[nH]c3c2)c1,0.81 ± 3.7
8,CCNC(=O)O[C@H]1CN[C@H](C#Cc2cc3ncnc(Nc4ccc(OCc5cccc(F)c5)c(Cl)c4)c3s2)C1,27.1 ± 33
9,NS(=O)(=O)c1ccc(NC=C2C(=O)Nc3ccc4ncsc4c32)cc1,-8.58 ± 4.7
10,CNC(=O)c1ccc(-c2cnc3ncc(Cc4ccc5ncccc5c4)n3n2)cc1F,16.9 ± 8.9
11,CN1CCN(C(=O)c2ccc(NC(=O)Nc3ccc(N(C)c4ccnc(Nc5ccc(CS(C)(=O)=O)cc5)n4)cc3)cc2)CC1,-5.87 ± 3.3
12,Cc1nc(NC(=O)N2CCC[C@H]2C(N)=O)sc1-c1ccnc(C(C)(C)C(F)(F)F)c1,24.9 ± 21
13,CS(=O)(=O)CCNCc1ccc(-c2ccc3ncnc(Nc4ccc(OCc5cccc(F)c5)c(C(F)(F)F)c4)c3c2)o1,-12.1 ± 6.9
14,Cc1c2ccc(N(C)c3ccnc(Nc4cccc(S(N)(=O)=O)c4)n3)cc2nn1C,2.52 ± 4.2
15,COc1c(C(N)=O)cc(-c2ccc(Cl)cc2)cc1-c1ccc(S(N)(=O)=O)cc1,1.37 ± 1.2
16,CCC[C@H](NC(=O)/C(C#N)=C/c1cccc(Br)n1)c1ccccc1,99.32 ± 0.54
17,CO[C@@H](C(=O)N1Cc2[nH]nc(NC(=O)c3ccc(N4CCN(C)CC4)cc3)c2C1)c1ccccc1,45.2 ± 16
18,Nc1nccc(-c2c(-c3ccc(F)cc3)ncn2C2CCC(O)CC2)n1 (stereo not drawn),-2.07 ± 1.6
19,Cn1c(=O)c(F)c(Nc2ccc(I)cc2F)c2c(=O)n(C[C@@H](O)CO)cnc21,23 ± 13

row,SMILES,growth inhibition [%]
1,CN1CC[C@H](c2c(O)cc(O)c3c(=O)cc(-c4ccccc4Cl)oc23)[C@H](O)C1 [Flavopiridol HCl],10.3 ± 6.8
2,CCN1CCC(CC(=O)Nc2n[nH]c3nc(-c4cccs4)c(Br)cc23)CC1,7.98 ± 1.7
3,COc1cc2nccc(Oc3ccc(NC(=O)C4(C(=O)Nc5ccc(F)cc5)CC4)cc3)c2cc1OC [XL-184 (Cabozantinib)],30.5 ± 5.4
4,CCC(=O)N1CCN(c2ccc(-n3c(=O)ccc4cnc5ccc(-c6cnc7ccccc7c6)cc5c43)cc2C(F)(F)F)CC1 [Torin 1],-4.1 ± 10
5,COc1ccc2cc(-c3c(-c4ccncc4)nc(-c4ccc([S+](C)[O-])cc4)n3C)ccc2c1 (stereo not drawn),12 ± 0.7
6,CC(C)(O)CC(=O)NCCn1ccc2ncnc(Nc3ccc(Oc4cccc(C(F)(F)F)c4)c(Cl)c3)c21,98.62 ± 0.75
7,CNC(=O)c1cncc(/C=C/c2c(C)cccc2C)c1,-1.2 ± 3.7
8,CC(C)=Cc1cccc2c1/C(=N/Nc1ccc(S(N)(=O)=O)cc1)C(=O)N2,-2.72 ± 0.38
9,COc1cccc(-n2cnc3c(N/N=C/c4ccncc4)ncnc32)c1,-10.6 ± 15
10,Nc1nccc(-c2c(-c3ccc(F)cc3)nn3cc(C(F)(F)F)ccc23)n1,-7.97 ± 19
11,COc1cc2nccc(Oc3ccc(NC(=O)NC4CC4)c(Cl)c3)c2cc1C(N)=O [E7080 (Lenvatinib)],5.83 ± 14
12,Cc1ccc(O)cc1Nc1ccnc2ccc(S(C)(=O)=O)cc12,-11.4 ± 13
13,CS(=O)(=O)CCNCc1cc(-c2cc3c(Nc4ccc(OCc5cccc(F)c5)c(Cl)c4)ncnc3s2)cs1,-10.8 ± 13
14,COc1ccc(-c2nn3ncccc3c2-c2ccnc(Nc3ccc(F)c(F)c3)n2)cc1,-0.06 ± 1.5
15,[O-][S+]1CCN(Cc2ccc(-c3ccc4ncnc(Nc5ccc(OCc6cccc(F)c6)c(Cl)c5)c4c3)o2)CC1,-4.71 ± 1.9
16,CCS(=O)(=O)c1ccc(OC)c(Nc2ncc(-c3cccc(-c4ccccc4F)c3)o2)c1,2.03 ± 2.4
17,CC(=O)Nc1cccc(C#Cc2cncnc2Nc2ccc(OCc3cccc(F)c3)c(Cl)c2)c1,-15 ± 2.5
18,COc1cc(Nc2nccc(Nc3ccc4c(C)n[nH]c4c3)n2)cc(OC)c1OC,-7.71 ± 14
19,O=C1Nc2ccccc2C1=C1CCc2cc(O)ccc21,7.57 ± 3.2
